Screening data: PubChem BioAssay, National Center for Advancing Translational Sciences (NCATS)
The list is not random: actives were taken first. Their share in the collection is about 11%.
NPR1 antag = antagonists of human natriuretic peptide receptor Npr1 | P16066 | HEK293 hNpr1 GloSensor cGMP, ANP-stimulated luminescence | Potency, µM (doses to about 46.3 µM), without a hit: at the highest dose activity change, negative = inhibition, most hits filed as inhibitors | 1.6% of 76,000 active | AID 1347048; calls by dose curve; note: % is set by controls: 0 for no effect and ±100 for the full control effect; nearly all actives have a fitted effect of over 60% in size
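HEK293 cells stably expressing human Npr1 and cGMP GloSensor pGS-40F, loaded 2 h with 2% GloSensor reagent, given compound 30 min at room temperature. Luminescence read before and 20 min after 0.1 nM hNppA.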
FLuc inh = blocks purified firefly luciferase enzyme activity | 2.5% of 76,000 active | Potency, µM (titrated, usually from 115 µM), actives largely listed as inhibitors | purified P. pyralis luciferase, luminescence, biochemical | AID 1347043 | P08659; note: % is set by controls: 0 for no effect and ±100 for the full control effect; nearly all actives have a fitted effect of over 65% in size
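Cell-free enzyme assay, 10nM P. pyralis luciferase, luciferin and ATP each at 10uM. Inhibition profiled over a 6-point titration, read as luminescence.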
NIH3T3 tox = kills NIH 3T3 cells | NIH 3T3 viability, CellTiter-Glo ATP luminescence, 48-72 h | Potency, µM (titrated, usually from 96.7 µM), without a hit: at the top dose activity change, negative = cytotoxicity, actives largely listed as inhibitors | 4.3% of 94,000 active | AID 1345082; note: % is set by controls: 0 for no effect and ±100 for the full control effect; nearly all actives have a fitted effect of over 55% in size
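Viability of NIH 3T3 cells after 48 or 72 hr compound treatment at 37 °C was assessed by CellTiter-Glo, with luminescence imaged following a 10 min room-temperature step.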
HEK cytotox = kills HEK 293 cells. HEK 293 viability, ATP luminescence (CellTiter-Glo), 48-72 h. 6.6% of 94,000 active. Potency, µM (doses to about 115 µM), inactives show top-dose activity change, negative = cytotoxicity, actives largely listed as inhibitors; note: % is set by controls: 0 for no effect and ±100 for the full control effect; nearly all actives have a fitted effect of over 60% in size
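250 HEK 293 cells/well; compound by pintool; incubated 48 or 72 hr at 37 degree Celsius; CellTiter-Glo added, 10 min RT, luminescence imaged.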
Npr1 antag conf = hNpr1 antagonism, confirmation assay | shares compounds with NPR1 antag | HEK293 hNpr1 cGMP GloSensor luminescence, ANP-stimulated | Potency, µM (series often up to 57.6 µM), for the others: top-dose activity change, negative = inhibition, usual class: inhibitors | 76% of 1,400 active | AID 1347044; calls by dose curve; note: nearly all actives have a fitted effect of over 70% in size
NPR2 antag = hNpr2 antagonism, selectivity versus Npr1. HEK293 hNpr2 GloSensor cGMP luminescence, CNP-stimulated. shares compounds with NPR1 antag. Potency, µM (titrated, usually from 57.6 µM), without a hit: at the highest dose activity change, negative = inhibition, hits mostly inhibitors. 67% of 1,400 active. AID 1347046; calls by dose curve; note: nearly all actives have a fitted effect of over 70% in size
Target sequence (P20594 whole entry, looked up): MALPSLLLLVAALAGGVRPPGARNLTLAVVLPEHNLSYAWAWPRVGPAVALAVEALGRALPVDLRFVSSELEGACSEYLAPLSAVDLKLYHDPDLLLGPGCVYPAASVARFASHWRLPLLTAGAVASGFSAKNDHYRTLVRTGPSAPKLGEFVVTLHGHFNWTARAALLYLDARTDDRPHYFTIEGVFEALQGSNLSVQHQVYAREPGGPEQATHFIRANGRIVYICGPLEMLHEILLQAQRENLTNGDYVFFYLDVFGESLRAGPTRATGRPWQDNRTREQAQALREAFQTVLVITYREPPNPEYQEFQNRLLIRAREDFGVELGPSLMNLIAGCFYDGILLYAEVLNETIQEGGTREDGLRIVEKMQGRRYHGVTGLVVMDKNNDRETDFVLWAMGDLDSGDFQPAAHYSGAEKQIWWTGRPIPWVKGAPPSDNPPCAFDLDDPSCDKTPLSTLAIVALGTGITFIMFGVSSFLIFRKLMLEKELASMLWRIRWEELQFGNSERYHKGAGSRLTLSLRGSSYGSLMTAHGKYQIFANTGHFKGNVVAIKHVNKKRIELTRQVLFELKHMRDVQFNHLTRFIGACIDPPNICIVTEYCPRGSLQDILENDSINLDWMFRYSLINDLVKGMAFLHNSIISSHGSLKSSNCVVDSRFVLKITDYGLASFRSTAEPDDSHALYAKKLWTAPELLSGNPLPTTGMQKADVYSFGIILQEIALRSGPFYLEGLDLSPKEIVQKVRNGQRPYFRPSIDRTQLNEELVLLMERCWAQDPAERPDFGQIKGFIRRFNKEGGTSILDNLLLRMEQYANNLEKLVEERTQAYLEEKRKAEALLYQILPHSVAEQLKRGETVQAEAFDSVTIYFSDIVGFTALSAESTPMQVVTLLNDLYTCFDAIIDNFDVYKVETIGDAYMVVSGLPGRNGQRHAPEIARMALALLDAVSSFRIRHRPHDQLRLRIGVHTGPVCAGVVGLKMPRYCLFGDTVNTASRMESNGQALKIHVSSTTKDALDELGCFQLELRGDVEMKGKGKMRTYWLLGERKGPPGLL
FLuc counter = counter-screen for Npr1 antagonists: firefly luciferase inhibitors; shares compounds with NPR1 antag; purified FLuc enzyme, luminescence, Km substrate; Potency, µM (top dose mostly 57.6 µM), without a hit: at the top dose activity change, negative = inhibition, usual class: inhibitors; 0.7% of 1,400 active; AID 1347047; note: 0% is about no effect
GloSensor ctrl = control cell line activity, Npr1 antagonist counter-screen. HEK293 GloSensor cGMP, SNP-stimulated, luminescence. 69% of 1,400 active. shares compounds with NPR1 antag. Potency, µM (titrated, usually from 57.6 µM), for inactives: at the top dose activity change, negative = inhibition, hits mostly inhibitors; calls by dose curve; note: % is set by controls: 0 for no effect and ±100 for the full control effect; nearly all actives have a fitted effect of over 70% in size
* hit, by the source's call; i = inactive; ? = inconclusive; . = no result shown; [ ] = another dose, or the depositor's remark. Unless noted, calls come from the whole dose curve; as a rule, active = well fitted curve in the direction sought with a large enough effect; inconclusive = small, poorly fitted or top-dose-only effect, or another doubt; inactive = no such curve, though single readings can be large; an effect the other way counts as inactive or inconclusive. Potency is the fitted concentration of half-maximal effect.

SMILES	NPR1 antag	FLuc inh	NIH3T3 tox	HEK cytotox	Npr1 antag conf	NPR2 antag	FLuc counter	GloSensor ctrl
O=C(c1ccccc1Cl)N1CCC(n2cc(-c3nc(-c4ccccc4)no3)nn2)CC1	?	i	-23.9%	?	.	.	.	.
COc1ccc(C2(C(=O)NCc3cccc(F)c3)CCOCC2)cc1	.	.	-19.8%[138 µM]	-2.1%[172 µM]	.	.	.	.
O=C1N(Cc2ccccc2)c2ccccc2C12CCN(Cc1ccccc1)C2 (centres undefined)	4.6%	i	?	?	.	.	.	.
O=C(C[C@@H]1CCNC[C@@H]1Cc1cc(CC2CCCCC2)on1)NCc1ccccc1	14.1µM*	i	31.6µM*	?	19.8µM*	28µM*	5.2%[86.2 µM]	17.7µM*
O=C(Oc1ccccc1)N1CCC(Oc2cnc3c(ccn3-c3cncnc3)c2)CC1	35.5µM*	i	?	56.2µM*	39.6µM*	39.6µM*	4.5%[86.2 µM]	39.6µM*
COc1ccc(CC(=O)N2CCN(C(=O)c3nc4cccnc4n(C4CC4)c3=O)CC2)cc1	.	.	-12.6%	4.0%	.	.	.	.
COCCCNC(=O)c1ccc2nnc(-c3cccc(C(F)(F)F)c3)n2c1	.	.	-23.0%	-9.3%	.	.	.	.
COc1ccccc1CC(=O)NC1CCN(c2cnn(C)c(=O)c2)CC1	-2.6%	i	-5.7%	3.0%	.	.	.	.
O=C(c1ccccc1Cl)N1CCc2nc(C3CC3)nc(-c3ccc(O)cc3)c2CC1	4.3%	i	-3.7%	-23.8%	.	.	.	.
CN1C[C@@H](NC(=O)CC(C)(C)C)C[C@H]1c1nc(-c2ccc3c(c2)OCO3)no1	25.1µM*	i	?	?	?	?	-2.6%[86.2 µM]	39.6µM*
CC1=NS(=O)(=O)N(C)C=C1C(=O)OCc1nc(C2CC2)no1	-4.7%	i	-3.1%	-2.6%	.	.	.	.
CC(C)c1noc(-c2cn(C3CCN(C(=O)c4ccc(F)cc4Cl)C3)nn2)n1 (centres undefined)	?	i	?	?	15.3µM*	15.3µM*	3.5%	13.7µM*
Cc1cccc(CC(=O)N2CCCC(n3cc(-c4nc(-c5ccccc5)no4)nn3)C2)c1 (centres undefined)	-21.9%	?	?	?	.	.	.	.
CN1CCC2(C1)CN(Cc1ccccc1)c1ccc(C(=O)Nc3ccn(C)n3)cc12 (centres undefined)	2.7%[70.6 µM]	i	?	?	.	.	.	.
CCc1ccc(NC(=O)c2cc3n(n2)CC(c2ccc(Cl)cc2)OC3)cc1 (centres undefined)	11.2µM*	i	?	?	21.7µM*	?	-18.9%	?
CC1=NS(=O)(=O)N(C)C=C1C(=O)OCc1noc(-c2cccs2)n1	10µM*	i	?	?	21.7µM*	19.3µM*	-1.8%	21.7µM*
CCOc1ccc(C(=O)N2CCC(Cc3nc(-c4cccc(OC)c4)no3)CC2)cc1	7.08µM*	i	?	?	9.68µM*	12.2µM*	-1.4%	9.68µM*
CCNC(=O)NC[C@@H]1C=C(C)[C@H](Cc2nnc(-c3ccccc3F)o2)C[C@H]1C(C)C	-27.5%[70.6 µM]	i	?	?	.	.	.	.
O=C(Nc1ccc(Cl)cc1)c1cc2n(n1)CC(c1ccc(Cl)cc1)OC2 (centres undefined)	11.2µM*	i	?	?	24.3µM*	?	-2.1%	27.3µM*
COC(=O)[C@@H]1Cc2ncn(C(C)C)c2CN1C(=O)c1ccc(C(F)(F)F)cc1	3.1%[70.6 µM]	i	-12.6%[174 µM]	i	.	.	.	.
O=C(Nc1ccc(Cl)cc1)c1nc2c(o1)CCN(CC1CC1)CC2	?	i	?	?	?	-25.8%[86.2 µM]	-22.2%[86.2 µM]	?
COc1ccc(C2Cn3nnc(C(=O)N4CCN(C(=O)c5cc(F)ccc5F)CC4)c3CO2)cc1 (centres undefined)	?	i	-26.6%	?	19.3µM*	19.3µM*	4.0%	19.3µM*
O=C(Nc1ccc(Cl)cc1)c1cc2n(n1)CC(c1ccc3c(c1)OCO3)OC2 (centres undefined)	12.6µM*	i	?	?	24.3µM*	21.7µM*	-15.3%	21.7µM*
CSc1ccc(CNC(=O)C2CCN(c3cc(C(F)(F)F)ncn3)CC2)cc1	12.6µM*	i	?	?	19.3µM*	21.7µM*	4.2%	15.3µM*
CCOC(=O)CN1C(=O)CCN(C(=O)CC(C)(C)C)CC(OC)c2ccccc21 (centres undefined)	.	.	?	-17.5%[57.5 µM]	.	.	.	.
SMILES	NPR1 antag	FLuc inh	NIH3T3 tox	HEK cytotox	Npr1 antag conf	NPR2 antag	FLuc counter	GloSensor ctrl
O=C(NC1CCCc2c1cnn2-c1ccc(F)cc1F)c1ccsc1 (centres undefined)	11.2µM*	i	?	?	21.7µM*	19.3µM*	-1.9%	17.2µM*
CCOc1ccc(C2NC(=O)N(CCC(C)C)C3=C2C(=O)OC3)cc1 (centres undefined)	-0.2%	i	-21.7%	?	.	.	.	.
CS(=O)(=O)c1ccc(O[C@H]2COCCN(C3CCC3)C2)cc1	3.2%[70.6 µM]	i	-20.2%[174 µM]	-23.0%[172 µM]	.	.	.	.
O=C(c1nc2cccnc2n(C2CCCC2)c1=O)N1CCN(C(=O)C2CC2)CC1	.	.	-11.8%	i	.	.	.	.
CN1C(=O)N(Cc2cccnc2)C(=O)C12CCN(Cc1cc3ccccc3o1)CC2	?	i	-16.5%	?	.	.	.	.
COc1ccc(NC(=O)O[C@@H]2CO[C@H]3[C@@H]2OC[C@@H]3NC(=S)Nc2ccc(Cl)cc2)cc1	12.6µM*	i	?	44.7µM*	24.3µM*	?	0.7%	24.3µM*
O=C(NC1CCN(c2nc3ncccc3o2)C1)C1CC1 (centres undefined)	.	.	-1.7%[138 µM]	-2.2%[172 µM]	.	.	.	.
O=C(NCc1cccs1)c1ccc2nnc(Cc3ccco3)n2c1	.	.	?	1.7%[172 µM]	.	.	.	.
CC1=NS(=O)(=O)N(C)C=C1C(=O)OCc1nc(-c2cccs2)no1	?	i	-21.8%	-27.3%	24.3µM*	?	-17.0%	21.7µM*
COc1cccc(CC2(CO)CCCN(c3nnnn3-c3ccccc3)C2)c1 (centres undefined)	-7.2%	i	?	?	.	.	.	.
CNC(=O)C1CCCN(Cc2nc(-c3cccc(Oc4ccccc4)c3)oc2C)C1 (centres undefined)	5.2%	i	?	?	.	.	.	.
COc1ccc(Nc2ccnc(N3CCC(C(=O)N4CCN(C)CC4)CC3)n2)cc1	.	.	-25.3%	?	.	.	.	.
